Common to all, as to test: DAPPL (digital affinity profiling via proximity ligation, sequencing); 10 mM Tris-HCl pH 7.5, 50 mM NaCl, 1 mM DTT, 4% glycerol, room temperature, 30 min; GST-TFs on glutathione beads, 16-mer random dsDNA library, 0.1% formaldehyde crosslink after washing; high values mean tight binding
Assay [1] addresses T1, FEV (Homo sapiens, UniProt Q99581 1-238).
T1 sequence: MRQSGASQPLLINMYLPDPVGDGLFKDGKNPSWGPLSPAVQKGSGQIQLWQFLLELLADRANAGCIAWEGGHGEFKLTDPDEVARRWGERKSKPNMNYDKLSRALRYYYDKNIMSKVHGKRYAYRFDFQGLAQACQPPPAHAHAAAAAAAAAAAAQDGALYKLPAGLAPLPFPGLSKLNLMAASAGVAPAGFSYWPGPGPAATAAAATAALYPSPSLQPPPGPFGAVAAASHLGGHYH
The conditions noted are these: protein: recombinant; tags: N-terminal GST; dsDNA, one strand shown. The procedure, abridged: (§1)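 Yeast served to express human transcription factors as GST fusions, which were then captured on glutathione beads and labelled with DNA barcodes. Pooled with a tag-only sample, they were incubated with 200 nmole of a 16-mer random double-stranded DNA library for 30 min at room temperature in Tris/NaCl/DTT/glycerol buffer, washed, crosslinked with 0.1% formaldehyde, ligated by proximity, amplified by PCR and sequenced. Dividing each hexamer's read frequency for a factor by its frequency for the tag-only sample gives the binding signal.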

In assay [2] the target is ETV5 (Homo sapiens, UniProt P41161 1-510). The conditions noted are these: protein: recombinant; tags: N-terminal GST; dsDNA, one strand shown. In short, it runs like this: as §1
Chain of ETV5 (P41161 whole entry): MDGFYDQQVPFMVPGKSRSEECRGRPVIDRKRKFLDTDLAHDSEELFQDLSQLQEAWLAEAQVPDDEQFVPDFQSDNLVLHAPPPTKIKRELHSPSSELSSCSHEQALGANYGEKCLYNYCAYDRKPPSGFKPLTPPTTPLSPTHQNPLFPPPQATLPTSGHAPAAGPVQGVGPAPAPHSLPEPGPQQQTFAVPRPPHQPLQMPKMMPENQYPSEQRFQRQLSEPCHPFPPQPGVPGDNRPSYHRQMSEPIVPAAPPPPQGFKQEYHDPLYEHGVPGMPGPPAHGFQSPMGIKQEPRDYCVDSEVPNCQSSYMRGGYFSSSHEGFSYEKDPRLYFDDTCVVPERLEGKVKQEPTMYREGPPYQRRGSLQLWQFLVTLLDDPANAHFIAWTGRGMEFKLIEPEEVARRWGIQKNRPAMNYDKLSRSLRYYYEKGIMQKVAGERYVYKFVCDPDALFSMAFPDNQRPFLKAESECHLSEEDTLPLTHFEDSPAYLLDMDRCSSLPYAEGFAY
The target in assay [3] is HSF1 (Homo sapiens, UniProt Q00613 1-529). The conditions noted are these: protein: recombinant; tags: N-terminal GST; chain copies: 3; dsDNA, one strand shown. The procedure, abridged: as §1
Chain of HSF1 (Q00613 whole entry): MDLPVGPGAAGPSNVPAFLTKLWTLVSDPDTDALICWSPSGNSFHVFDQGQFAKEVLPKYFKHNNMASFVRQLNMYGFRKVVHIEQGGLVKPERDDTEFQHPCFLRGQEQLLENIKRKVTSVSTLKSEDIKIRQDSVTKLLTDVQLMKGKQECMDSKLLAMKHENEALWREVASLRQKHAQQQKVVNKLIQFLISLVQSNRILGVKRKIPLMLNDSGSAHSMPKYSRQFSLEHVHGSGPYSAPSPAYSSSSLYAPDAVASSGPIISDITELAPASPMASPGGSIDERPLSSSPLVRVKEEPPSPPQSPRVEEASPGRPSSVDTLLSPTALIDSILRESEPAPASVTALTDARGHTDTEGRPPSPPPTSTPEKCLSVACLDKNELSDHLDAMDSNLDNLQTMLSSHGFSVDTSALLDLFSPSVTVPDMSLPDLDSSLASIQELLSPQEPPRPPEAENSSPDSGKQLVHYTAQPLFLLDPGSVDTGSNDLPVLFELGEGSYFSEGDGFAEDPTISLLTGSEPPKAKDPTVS
The target in assay [4] is T2, SPIC (Homo sapiens, UniProt Q8N5J4 1-248).
T2 sequence: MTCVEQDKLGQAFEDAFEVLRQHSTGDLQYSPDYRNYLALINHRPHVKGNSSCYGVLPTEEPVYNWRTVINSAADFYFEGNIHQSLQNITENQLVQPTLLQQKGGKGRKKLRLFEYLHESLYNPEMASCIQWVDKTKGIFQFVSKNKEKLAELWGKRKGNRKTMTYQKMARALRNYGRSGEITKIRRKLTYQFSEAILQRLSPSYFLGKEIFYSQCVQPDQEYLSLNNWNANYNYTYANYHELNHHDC
Particulars: protein: recombinant; tags: N-terminal GST; dsDNA, one strand shown. The procedure, abridged:
as §1

In assay [5] the target is ELF4 (Homo sapiens, UniProt Q99607 1-663). The conditions noted are these: protein: recombinant; tags: N-terminal GST; dsDNA, one strand shown. The procedure, abridged:
as §1

Assay [6] deals with T3, ELK4 (Homo sapiens, UniProt P28324-2 1-405).
T3 sequence: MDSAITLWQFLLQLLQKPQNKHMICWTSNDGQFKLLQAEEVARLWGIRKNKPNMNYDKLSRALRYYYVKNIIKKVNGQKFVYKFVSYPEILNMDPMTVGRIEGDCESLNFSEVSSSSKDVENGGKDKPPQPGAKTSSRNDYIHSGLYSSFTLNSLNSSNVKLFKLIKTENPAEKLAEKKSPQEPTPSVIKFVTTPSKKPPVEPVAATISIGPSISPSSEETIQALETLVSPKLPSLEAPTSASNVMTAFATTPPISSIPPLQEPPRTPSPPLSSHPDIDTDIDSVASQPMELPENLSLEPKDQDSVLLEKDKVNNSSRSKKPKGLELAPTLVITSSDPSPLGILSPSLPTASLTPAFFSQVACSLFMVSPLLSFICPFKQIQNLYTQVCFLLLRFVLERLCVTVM
The conditions noted are these: protein: recombinant; tags: N-terminal GST; dsDNA, one strand shown. In short, it runs like this: as §1

The target in assay [7] is T4, ETV2 (Homo sapiens, UniProt O00321 1-342).
T4 sequence: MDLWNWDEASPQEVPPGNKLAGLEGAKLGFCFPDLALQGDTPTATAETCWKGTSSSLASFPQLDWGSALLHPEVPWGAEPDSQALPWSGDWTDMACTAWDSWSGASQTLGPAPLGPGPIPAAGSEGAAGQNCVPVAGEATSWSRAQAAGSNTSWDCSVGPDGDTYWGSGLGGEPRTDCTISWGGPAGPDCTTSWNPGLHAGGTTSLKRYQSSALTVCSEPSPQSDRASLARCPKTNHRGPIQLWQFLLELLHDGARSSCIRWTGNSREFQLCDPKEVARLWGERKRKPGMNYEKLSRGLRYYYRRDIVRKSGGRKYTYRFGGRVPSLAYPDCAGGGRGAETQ
Particulars: protein: recombinant; tags: N-terminal GST; dsDNA, one strand shown. The procedure, abridged:
as §1

The target of assay [8] is T5, ELF3 (Homo sapiens, UniProt P78545 1-371).
T5 sequence: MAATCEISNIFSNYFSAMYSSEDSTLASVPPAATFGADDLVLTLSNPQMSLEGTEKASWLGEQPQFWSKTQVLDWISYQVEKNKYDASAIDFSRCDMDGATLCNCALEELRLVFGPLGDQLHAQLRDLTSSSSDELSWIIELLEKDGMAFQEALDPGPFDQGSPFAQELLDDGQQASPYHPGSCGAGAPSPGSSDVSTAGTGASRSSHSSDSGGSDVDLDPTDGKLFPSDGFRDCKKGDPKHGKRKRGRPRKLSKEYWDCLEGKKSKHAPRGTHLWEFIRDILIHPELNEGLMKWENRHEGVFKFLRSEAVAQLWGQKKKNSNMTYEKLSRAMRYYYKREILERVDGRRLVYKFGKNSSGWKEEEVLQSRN
Particulars: protein: recombinant; tags: N-terminal GST; dsDNA, one strand shown. The procedure, abridged:
as §1

The target of assay [9] is CRX (Homo sapiens, UniProt O43186 1-299). Particulars: protein: recombinant; tags: N-terminal GST; dsDNA, one strand shown. In short, it runs like this: as §1
Chain of CRX (O43186 whole entry): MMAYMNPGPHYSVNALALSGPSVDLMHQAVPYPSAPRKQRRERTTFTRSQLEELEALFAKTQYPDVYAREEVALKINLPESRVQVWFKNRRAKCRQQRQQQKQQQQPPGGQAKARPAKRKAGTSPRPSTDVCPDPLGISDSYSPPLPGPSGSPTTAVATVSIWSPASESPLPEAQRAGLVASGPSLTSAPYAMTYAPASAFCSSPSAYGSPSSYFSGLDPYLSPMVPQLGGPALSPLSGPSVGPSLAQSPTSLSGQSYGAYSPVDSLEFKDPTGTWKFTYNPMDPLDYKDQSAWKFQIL
Assay [10] addresses ETV1 (Homo sapiens, UniProt P50549 1-477). The conditions noted are these: protein: recombinant; tags: N-terminal GST; dsDNA, one strand shown. In short, it runs like this: as §1
Assay [11] deals with T6, ERF (Homo sapiens, UniProt P50548 1-548).
T6 sequence: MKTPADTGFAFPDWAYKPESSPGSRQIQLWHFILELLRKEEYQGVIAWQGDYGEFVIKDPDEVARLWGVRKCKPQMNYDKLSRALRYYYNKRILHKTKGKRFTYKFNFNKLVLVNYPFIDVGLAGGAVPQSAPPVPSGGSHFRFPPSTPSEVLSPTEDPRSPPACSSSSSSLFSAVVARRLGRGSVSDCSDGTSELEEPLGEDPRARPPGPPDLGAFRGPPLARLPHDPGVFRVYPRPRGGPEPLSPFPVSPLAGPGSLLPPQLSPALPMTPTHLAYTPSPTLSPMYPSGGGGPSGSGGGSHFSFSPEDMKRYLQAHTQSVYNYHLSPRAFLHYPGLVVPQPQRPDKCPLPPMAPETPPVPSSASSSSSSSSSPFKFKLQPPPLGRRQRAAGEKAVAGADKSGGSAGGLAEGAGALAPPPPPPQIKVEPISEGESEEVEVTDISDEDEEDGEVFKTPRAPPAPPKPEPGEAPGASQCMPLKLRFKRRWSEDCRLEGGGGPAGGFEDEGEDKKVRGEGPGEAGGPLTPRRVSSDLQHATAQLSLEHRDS
The conditions noted are these: protein: recombinant; tags: N-terminal GST; dsDNA, one strand shown. In short, it runs like this: as §1

Assay [12] concerns the target T7, ETV3L (Homo sapiens, UniProt Q6ZN32 1-361).
T7 sequence: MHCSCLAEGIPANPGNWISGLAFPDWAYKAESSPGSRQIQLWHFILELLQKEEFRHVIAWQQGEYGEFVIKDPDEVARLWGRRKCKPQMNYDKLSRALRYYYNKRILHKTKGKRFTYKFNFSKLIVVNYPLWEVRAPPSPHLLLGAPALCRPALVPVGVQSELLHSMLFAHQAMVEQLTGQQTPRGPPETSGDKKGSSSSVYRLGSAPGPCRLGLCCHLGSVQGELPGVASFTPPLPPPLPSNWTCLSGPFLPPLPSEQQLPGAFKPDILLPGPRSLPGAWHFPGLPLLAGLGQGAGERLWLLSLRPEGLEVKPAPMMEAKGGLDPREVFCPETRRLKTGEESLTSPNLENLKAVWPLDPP
Particulars: protein: recombinant; tags: N-terminal GST; dsDNA, one strand shown. The procedure, abridged:
as §1

In assay [13] the target is T8, ETS2 (Homo sapiens, UniProt P15036 1-469).
T8 sequence: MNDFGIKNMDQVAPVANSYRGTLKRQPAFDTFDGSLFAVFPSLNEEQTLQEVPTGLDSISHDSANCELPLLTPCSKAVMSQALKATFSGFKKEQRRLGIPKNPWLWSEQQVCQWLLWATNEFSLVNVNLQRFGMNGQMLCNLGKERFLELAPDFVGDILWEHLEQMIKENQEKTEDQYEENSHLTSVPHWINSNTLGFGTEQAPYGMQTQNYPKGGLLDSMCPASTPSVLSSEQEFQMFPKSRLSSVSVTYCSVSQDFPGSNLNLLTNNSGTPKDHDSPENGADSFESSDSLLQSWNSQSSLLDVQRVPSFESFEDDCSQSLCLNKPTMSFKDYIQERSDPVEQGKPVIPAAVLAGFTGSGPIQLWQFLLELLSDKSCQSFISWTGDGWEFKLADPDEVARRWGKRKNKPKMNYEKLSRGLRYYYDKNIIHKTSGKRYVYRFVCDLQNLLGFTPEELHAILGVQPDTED
Particulars: protein: recombinant; tags: N-terminal GST; dsDNA, one strand shown. The procedure, abridged: as §1

For assay [14], the target named is T9, SPDEF (Homo sapiens, UniProt O95238 1-335).
T9 sequence: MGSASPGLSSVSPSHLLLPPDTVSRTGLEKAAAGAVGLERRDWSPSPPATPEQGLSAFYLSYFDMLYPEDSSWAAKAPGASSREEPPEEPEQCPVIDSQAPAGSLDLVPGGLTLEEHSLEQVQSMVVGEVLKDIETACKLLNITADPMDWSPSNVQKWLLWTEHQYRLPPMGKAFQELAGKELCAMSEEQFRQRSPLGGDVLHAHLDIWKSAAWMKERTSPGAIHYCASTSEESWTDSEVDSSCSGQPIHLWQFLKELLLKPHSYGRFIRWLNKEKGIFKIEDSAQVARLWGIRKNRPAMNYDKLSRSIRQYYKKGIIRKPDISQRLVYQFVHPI
The conditions noted are these: protein: recombinant; tags: N-terminal GST; dsDNA, one strand shown. The procedure, abridged:
as §1

The target in assay [15] is T10, ETV7 (Homo sapiens, UniProt Q9Y603 1-341).
T10 sequence: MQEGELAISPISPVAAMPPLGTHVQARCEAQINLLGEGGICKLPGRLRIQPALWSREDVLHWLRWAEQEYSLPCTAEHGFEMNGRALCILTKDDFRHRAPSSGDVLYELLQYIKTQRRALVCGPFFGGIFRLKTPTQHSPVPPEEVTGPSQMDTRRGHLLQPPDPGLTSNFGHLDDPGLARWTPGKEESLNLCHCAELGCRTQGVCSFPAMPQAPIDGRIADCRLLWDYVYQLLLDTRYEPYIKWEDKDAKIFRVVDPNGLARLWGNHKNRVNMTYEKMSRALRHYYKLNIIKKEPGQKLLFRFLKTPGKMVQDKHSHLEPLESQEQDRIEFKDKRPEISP
The conditions noted are these: protein: recombinant; tags: N-terminal GST; dsDNA, one strand shown. In short, it runs like this: as §1

Assay [16] addresses T11, ELF5 (Homo sapiens, UniProt Q9UKW6-2 1-255).
T11 sequence: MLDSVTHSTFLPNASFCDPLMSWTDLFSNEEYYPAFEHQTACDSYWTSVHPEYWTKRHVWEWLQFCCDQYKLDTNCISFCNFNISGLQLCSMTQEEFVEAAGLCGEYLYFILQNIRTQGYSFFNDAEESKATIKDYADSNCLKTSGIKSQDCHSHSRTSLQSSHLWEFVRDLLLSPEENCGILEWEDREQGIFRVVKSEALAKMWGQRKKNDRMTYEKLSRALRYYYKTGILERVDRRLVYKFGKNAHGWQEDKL
The conditions noted are these: protein: recombinant; tags: N-terminal GST; dsDNA, one strand shown. In short, it runs like this: as §1

For assay [17], the target named is T12, ETV3 (Homo sapiens, UniProt P41162-2 1-143).
T12 sequence: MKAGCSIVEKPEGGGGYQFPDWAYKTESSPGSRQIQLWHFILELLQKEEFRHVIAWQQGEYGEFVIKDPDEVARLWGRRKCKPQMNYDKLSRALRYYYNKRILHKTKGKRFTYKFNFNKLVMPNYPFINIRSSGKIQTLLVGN
The conditions noted are these: protein: recombinant; tags: N-terminal GST; dsDNA, one strand shown. The procedure, abridged: as §1

The target of assay [18] is ETV6 (Homo sapiens, UniProt P41212 1-452). Particulars: protein: recombinant; tags: N-terminal GST; dsDNA, one strand shown. The procedure, abridged:
as §1

Chain of ETV1 (P50549 whole entry): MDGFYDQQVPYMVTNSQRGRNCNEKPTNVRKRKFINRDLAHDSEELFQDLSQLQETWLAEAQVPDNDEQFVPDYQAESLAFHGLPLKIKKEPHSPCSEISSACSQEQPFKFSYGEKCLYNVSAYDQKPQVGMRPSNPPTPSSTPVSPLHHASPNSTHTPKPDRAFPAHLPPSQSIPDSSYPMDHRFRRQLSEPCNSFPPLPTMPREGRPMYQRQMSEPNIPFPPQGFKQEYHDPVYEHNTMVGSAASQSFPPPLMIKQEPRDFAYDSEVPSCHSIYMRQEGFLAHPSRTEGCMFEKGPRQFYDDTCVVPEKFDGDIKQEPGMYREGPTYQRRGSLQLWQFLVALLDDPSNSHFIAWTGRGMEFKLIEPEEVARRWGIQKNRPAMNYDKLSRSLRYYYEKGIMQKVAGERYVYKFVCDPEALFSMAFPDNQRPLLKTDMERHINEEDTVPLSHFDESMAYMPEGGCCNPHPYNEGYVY
Chain of ELF4 (Q99607 whole entry): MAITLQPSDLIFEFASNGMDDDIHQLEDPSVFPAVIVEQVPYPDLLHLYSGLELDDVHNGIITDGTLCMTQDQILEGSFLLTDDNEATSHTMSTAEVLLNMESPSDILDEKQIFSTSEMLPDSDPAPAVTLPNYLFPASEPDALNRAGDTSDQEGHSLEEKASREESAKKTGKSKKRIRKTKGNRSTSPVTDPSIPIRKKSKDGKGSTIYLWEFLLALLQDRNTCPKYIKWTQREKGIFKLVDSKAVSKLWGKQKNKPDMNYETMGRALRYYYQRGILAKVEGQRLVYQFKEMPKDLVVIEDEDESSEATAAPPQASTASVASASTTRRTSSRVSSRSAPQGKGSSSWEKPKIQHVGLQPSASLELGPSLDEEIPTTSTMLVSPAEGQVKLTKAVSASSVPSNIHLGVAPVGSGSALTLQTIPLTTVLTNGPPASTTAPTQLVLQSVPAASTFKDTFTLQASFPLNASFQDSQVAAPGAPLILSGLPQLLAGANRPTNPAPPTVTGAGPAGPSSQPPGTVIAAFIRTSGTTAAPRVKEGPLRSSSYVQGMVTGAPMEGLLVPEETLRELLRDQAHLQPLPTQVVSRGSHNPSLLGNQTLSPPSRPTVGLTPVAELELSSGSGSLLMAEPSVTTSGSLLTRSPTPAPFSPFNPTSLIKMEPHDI
Chain of ETV6 (P41212 whole entry): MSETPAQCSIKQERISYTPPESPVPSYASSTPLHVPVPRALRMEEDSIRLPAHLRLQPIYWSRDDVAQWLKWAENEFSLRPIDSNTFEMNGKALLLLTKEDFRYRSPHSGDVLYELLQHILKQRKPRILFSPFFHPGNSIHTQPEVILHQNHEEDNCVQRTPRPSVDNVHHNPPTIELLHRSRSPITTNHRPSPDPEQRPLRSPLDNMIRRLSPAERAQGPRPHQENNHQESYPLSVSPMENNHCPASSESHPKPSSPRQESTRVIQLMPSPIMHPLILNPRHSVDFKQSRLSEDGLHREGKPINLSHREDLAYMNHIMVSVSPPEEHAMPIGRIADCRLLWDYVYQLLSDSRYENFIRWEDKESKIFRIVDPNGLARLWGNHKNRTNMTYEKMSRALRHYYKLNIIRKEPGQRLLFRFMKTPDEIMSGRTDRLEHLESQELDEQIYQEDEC

As to TAATAA, the binding signal in assay [1] was 1.13 fold enrichment (6-mer frequency, TF over GST control); in assay [2], 1.22 fold enrichment (6-mer frequency, TF over GST control); in assay [3], 1.76 fold enrichment (6-mer frequency, TF over GST control); in assay [4] it was 1.17 fold enrichment (6-mer frequency, TF over GST control); in assay [5] it was 1.21 fold enrichment (6-mer frequency, TF over GST control); in [6], 1.06 fold enrichment (6-mer frequency, TF over GST control). Besides, the binding signal is 1.17 fold enrichment (6-mer frequency, TF over GST control) in [7]; 1.21 fold enrichment (6-mer frequency, TF over GST control) in assay [8]; 2.43 fold enrichment (6-mer frequency, TF over GST control) in assay [9]; 1.12 fold enrichment (6-mer frequency, TF over GST control) in assay [10]; 1.28 fold enrichment (6-mer frequency, TF over GST control) in assay [11]; 1.24 fold enrichment (6-mer frequency, TF over GST control) in [12]. The binding signal in [13] is 1.21 fold enrichment (6-mer frequency, TF over GST control); in [14] it was 1.19 fold enrichment (6-mer frequency, TF over GST control); in assay [15], 1.14 fold enrichment (6-mer frequency, TF over GST control); in assay [16] it was 1.15 fold enrichment (6-mer frequency, TF over GST control); in assay [17] it was 1.11 fold enrichment (6-mer frequency, TF over GST control); in assay [18], 1.17 fold enrichment (6-mer frequency, TF over GST control).

The values above are taken from paper PMC7862700, “An all-to-all approach to the identification of sequence-specific readers for epigenetic DNA modifications on cytosine”.
